Growth inhibition data for 21 compounds are collected here from PubChem BioAssay (NCI).

About 79,000 compounds went through this panel and 15% of them were active in at least one assay; those are over-represented in the sample as a whole. Values without a mark were called inactive. The source made the active and inactive calls. Rule as the data show it: active = growth inhibition above about 70%; inactive = the rest. Where a SMILES comes first, the peptide text is derived from it. [ ]: non-standard residue; d: D form. The star is where a group is joined. ξ: configuration not given here. ξF = NC(Cc1ccccc1)C(=O)O; Cbz = O=C(OCc1ccccc1)*; Aib = CC(C)(N)C(=O)O

The nature of assay [1]: NCI Yeast Anticancer Drug Screen. Data for the rad50 strain (AID 155).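 Also: 0% = growth of vehicle-only cultures of the same strain.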 The following applies: S. cerevisiae rad50 strain growth inhibition; at 50.0 µM; hits give high values. Summed up:
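Cells are treated with compound, grown, and their growth is then scored against vehicle-only cultures of the same repair-deficient yeast strain.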

The nature of assay [2]: NCI Yeast Anticancer Drug Screen. Data for the mec2-1 strain (AID 157). The following applies: S. cerevisiae mec2-1 strain, at 50.0 µM, hits give high values. Summed up: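 Cells of the genetically defined mec2-1 yeast strain are incubated with test compound. Inhibition of growth is calculated against vehicle-treated controls.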
A short description of assay [3]: NCI Yeast Anticancer Drug Screen. Data for the sgs1 mgt1 strain (AID 161).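 Also: 0% = growth of cultures given vehicle only.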 The conditions noted are these: S. cerevisiae sgs1 mgt1 strain, at 50.0 µM, hits give high values. Summed up:
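Read-out: growth inhibition vs vehicle controls. Cells: mutant yeast strain deficient in DNA damage repair.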

The nature of assay [4]: NCI Yeast Anticancer Drug Screen. Data for the cln2 rad14 strain (AID 165).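 Also: 0% = growth equal to vehicle treated cultures.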 The following applies: S. cerevisiae cln2 rad14 strain, at 50.0 µM, hits give high values. Summed up:
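The screen exposed genetically defined yeast (cln2 rad14) to test compounds and scored growth inhibition relative to vehicle-treated controls.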

Assay [5] in a line: NCI Yeast Anticancer Drug Screen. Data for the bub3 strain (AID 167). The conditions noted are these: S. cerevisiae bub3 mutant strain, at 50.0 µM, hits give high values. In short, it runs like this: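 Part of a panel of yeast mutants defective in DNA damage repair or cell cycle regulation. Each strain is grown with compound, and inhibition is calculated relative to solvent-treated cultures.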

Assay [6] can be described thus: NCI Yeast Anticancer Drug Screen. Data for the mlh1 rad18 strain (AID 175). The following applies: S. cerevisiae mlh1 rad18 strain growth inhibition; at 50.0 µM; hits give high values. In short, it runs like this:
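Compound-treated yeast growth, normalised to vehicle controls. Strain bears defined DNA repair mutations.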

In the case of `COc1ccc(-c2oc3ccccc3c(=O)c2O)cc1OC`, the growth inhibition in assay [1] is 2.3%; in assay [2], 9.9%; in assay [3] it was 16.2%; in assay [4], -10.8%; in assay [5], 21.4%; in assay [6], -11.1%.
Turning to `CCC[CH2][Sn]([CH2]CCC)([O]C(=O)c1nccnc1N)[O]C(=O)c1nccnc1N`, the growth inhibition in assay [1] was 92.2% (active); in assay [2], 92.5% (active); in assay [3], 93% (active); in assay [4], 92.2% (active); in assay [5], 90.3% (active); in assay [6] it was 88.2% (active).
For the compound `N=C1N=Nc2nc(C(C(=O)c3cccc(O)c3)c3nc4n(c3O)C(=N)N=N4)c(O)n21` (stereo unspecified), the growth inhibition is 18.8% in assay [1]; 23.9% in assay [2]; -8.9% in assay [3]; 10.4% in assay [4]; -2.75% in assay [5]; 28.6% in assay [6].
For the compound `CC(O)(C1CC1)C(C(=O)O)c1ccccc1` (stereo unspecified), the growth inhibition is -15.4% in assay [1]; -6.85% in assay [2]; 1.9% in assay [3]; -26.7% in assay [4]; 1.55% in assay [5]; 10.6% in assay [6].
For the compound `CNc1ncnc2nc[nH]c12`, the growth inhibition was 16.2% in assay [1]; -6.85% in assay [2]; 2.9% in assay [3]; -3.15% in assay [4]; -8.5% in assay [5]; 14.9% in assay [6].
Regarding `COc1cc(C)c(O)c(C)c1C`, the growth inhibition in assay [1] is -1.9%; in assay [2] it was -4.1%; in assay [3], -6.55%; in assay [4], -30.3%; in assay [5], -13.1%; in assay [6], 8.35%.
Consider `Clc1ccccc1C=Nc1ccccc1`, for which the growth inhibition in assay [1] was 31.2%; in assay [2], 11.9%; in assay [3] it was 30.7%; in assay [4] it was 20.6%; in assay [5], 24.7%; in assay [6], 34%.
Turning to `CCCCNc1nc2nc[nH]c2c(=O)[nH]1`, the growth inhibition was -5.45% in assay [1]; -6.3% in assay [2]; -13.2% in assay [3]; -2.25% in assay [4]; -29.1% in assay [5]; -48% in assay [6].
For the compound `CC(C)(NC(=O)OCc1ccccc1)C(=O)NC(Cc1ccccc1)C(=O)O` (stereo unspecified) (Cbz-[Aib]-[ξF]-OH), the growth inhibition was -26.6% in assay [1]; -61% in assay [2]; -5.7% in assay [3]; 19.8% in assay [4]; 11.2% in assay [5]; -11.3% in assay [6].
With `C[n+]1c2ccccc2c(Oc2c3ccccc3[n+](C)c3ccccc23)c2ccccc21`, the growth inhibition in assay [1] is 3.8%; in assay [2], 11.2%; in assay [3], 31.4%; in assay [4], -15.3%; in assay [5], -4.4%; in assay [6], 0.1%.
`Cc1ccc(CCCC(N)=O)cc1`: the growth inhibition in assay [1] is 32.1%; in assay [2], -0.15%; in assay [3], 8.85%; in assay [4] it was 4.1%; in assay [5], -2.15%; in assay [6], 2.55%.
In the case of `O=C(COc1ccc(Cl)c(Cl)c1)NCc1ccc(Cl)cc1`, the growth inhibition in assay [1] is 7.35%; in assay [2], 13.2%; in assay [3], 0.1%; in assay [4] it was 5.3%; in assay [5], 29.3%; in assay [6] it was 49.5%.
As for `CCOC(=O)C(C)(C(=O)OCC)c1c[n+]([O-])c2ccccc2c1[N+](=O)[O-]`, the growth inhibition was 13.8% in assay [1]; -5.15% in assay [2]; 19.3% in assay [3]; -22.4% in assay [4]; -4.55% in assay [5]; 12.9% in assay [6].
As to `COC(=O)C1(O)CCC(C)CC1` (stereo unspecified), the growth inhibition was 14.4% in assay [1]; -9.25% in assay [2]; -8.65% in assay [3]; -26.3% in assay [4]; 2.1% in assay [5]; 14.8% in assay [6].
In the case of `c1ccc(NCNC2Nc3ccccc3N2)cc1`, the growth inhibition in assay [1] is -25.9%; in assay [2], -13.2%; in assay [3], 12.3%; in assay [4] it was -3.35%; in assay [5] it was -20.6%; in assay [6], 11.6%.
For `CCOC(=O)c1cnc(=O)n(Cc2ccccc2)c1N`, the growth inhibition in assay [1] is -1.25%; in assay [2], 0.65%; in assay [3], 10.9%; in assay [4], 0.45%; in assay [5], 0.35%; in assay [6], -8.15%.
On to `NC(=S)NNc1ccccc1`, for which the growth inhibition in assay [1] was 0.2%; in assay [2] it was -5.8%; in assay [3], -0.05%; in assay [4] it was -6.7%; in assay [5], -2.6%; in assay [6], -5.3%.
With `Cc1ccc(S(=O)(=O)N/N=C2/C(=N/NS(=O)(=O)c3ccc(C)cc3)C3CCC2C3)cc1`, the growth inhibition in assay [1] is 6.7%; in assay [2], 4.85%; in assay [3], -2.75%; in assay [4], -29.2%; in assay [5] it was -1.7%; in assay [6] it was -6.45%.
As for `Cc1ccc(-c2cc(-c3cc(-c4ccc(C)cc4)nc(N)n3)nc(N)n2)cc1`, the growth inhibition is 3.7% in assay [1]; -13.4% in assay [2]; -20.1% in assay [3]; -13.2% in assay [4]; -25.1% in assay [5]; -13% in assay [6].
Take `CCOC(=O)c1ccc(NP(=O)(Nc2ccc(C(=O)OCC)cc2)c2ccc(N)cc2)cc1`: the growth inhibition is -5.65% in assay [1]; -17.4% in assay [2]; -2.25% in assay [3]; -65.7% in assay [4]; 0.85% in assay [5]; 4.25% in assay [6].
As for `CC1CCCC2C(=O)OC(=O)C12` (stereo unspecified), the growth inhibition is -5.3% in assay [1]; -9.6% in assay [2]; -13.1% in assay [3]; -60.6% in assay [4]; -21.1% in assay [5]; -11.4% in assay [6].
